Laboratory results reported in PubChem BioAssay (NCI).
“And” between values parts separate entries of the source, which are not always exact repeats. Equal entries are not always repeated. The panel holds about 83,000 compounds, 20% with a hit somewhere; the sample as a whole holds those more often.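 Results are percent growth after 48 hours of single-concentration exposure. 100 means growth as in untreated cells, lower positive values show inhibition; negative values down to -100 show cell death.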 The source made the active and inactive calls. The calls were made as follows: active = growth percent below 10; inactive = the rest.

Tests used:
Experiment in all cases: NCI-60 one-dose screen, 48 h (100 = growth as untreated, 0 = no growth, -100 = all killed)
Conditions in all cases: 10 µM
NCI-H23 lung = test system: NCI-H23 lung
NCI-H226 lung = test system: NCI-H226 lung
NCI-H322M lung = test system: NCI-H322M lung
HOP-62 NSCLC = test system: HOP-62 NSCLC
NCI-H460 lung = test system: NCI-H460 lung
HOP-92 NSCLC = test system: HOP-92 NSCLC
NCI-H522 lung = test system: NCI-H522 lung
A549/ATCC NSCLC = test system: A549/ATCC NSCLC
786-0 renal = test system: 786-0 renal
COLO 205 colon = test system: COLO 205 colon

| Structure (SMILES) | growth (NCI-H23 lung) | growth (NCI-H226 lung) | growth (NCI-H322M lung) | growth (HOP-62 NSCLC) | growth (NCI-H460 lung) | growth (HOP-92 NSCLC) | growth (NCI-H522 lung) | growth (A549/ATCC NSCLC) | growth (786-0 renal) | growth (COLO 205 colon) |
| --- | --- | --- | --- | --- | --- | --- | --- | --- | --- | --- |
| O=C(CCl)Nc1ccc(Cl)cc1 | 28.4% (inactive) | 50.7% (inactive) | 78.3% (inactive) | 75.1% (inactive) | 99.8% (inactive) | 57.8% (inactive) | -96.3% (active) | 85.1% (inactive) | 44.7% (inactive) | – |
| O=C1C(=O)c2ccccc2-c2ccccc21 | -54.3% (active) | -88.3% (active) | 101% (inactive) | -70% (active) | 3.18% (active) | -87.7% (active) | -58.5% (active) | -47.9% (active) | -88.2% (active) | -63.5% (active) |
| O=c1[nH]c2ccccc2n1C1CCN(CCCC(c2ccc(F)cc2)c2ccc(F)cc2)CC1 | 59.8% (inactive) and 38% (inactive) | 92.1% (inactive) and 61.6% (inactive) | 64.2% (inactive) and 67.5% (inactive) | 84% (inactive) and -30.2% (active) | -0.452% (active) and 2.65% (active) | -42.3% (active) and 27.1% (inactive) | 62.3% (inactive) and 33.6% (inactive) | 39.5% (inactive) and 10.9% (inactive) | -43.7% (active) and -57.1% (active) | – |
| Cc1ccc(C(=O)C2C(c3ccccc3)N2C2CCCCC2)cc1 (stereo not drawn) | 102% (inactive) and 88.4% (inactive) | 100% (inactive) and 94.7% (inactive) | 107% (inactive) | 112% (inactive) and 101% (inactive) | 98.6% (inactive) and 92% (inactive) | 78.1% (inactive) | 90.5% (inactive) and 75.5% (inactive) | 99.9% (inactive) and 105% (inactive) | 101% (inactive) and 97.6% (inactive) | – |
| NC(=O)c1cc([N+](=O)[O-])c(Cl)c([N+](=O)[O-])c1Cl | 25.6% (inactive) | 59.7% (inactive) | 98.3% (inactive) | 35.9% (inactive) | 72.2% (inactive) | -52.2% (active) | -82.4% (active) | 89.6% (inactive) | 13.2% (inactive) | -54.1% (active) |
| N#CCc1ccccc1 | 102% (inactive) | 96.3% (inactive) | 105% (inactive) | 97.4% (inactive) | 106% (inactive) | 82.2% (inactive) | 99.4% (inactive) | 101% (inactive) | 101% (inactive) | – |
| Cc1cc(C(C)(C)c2ccc(O)c(C)c2)ccc1O | 97.4% (inactive) | 107% (inactive) | 93.4% (inactive) | 97.4% (inactive) | 110% (inactive) | 110% (inactive) | 83.8% (inactive) | 75.7% (inactive) | 102% (inactive) | 100% (inactive) |
| O=[N+]([O-])c1cc[n+]([O-])c2ccccc12 | -72.1% (active) | -17.8% (active) | -18.3% (active) | -47.9% (active) | -58.4% (active) | -41.6% (active) | -61.6% (active) | -25.1% (active) | -49.2% (active) | – |
| O=S(=O)(F)c1ccc(Cl)cc1 | 100% (inactive) | 109% (inactive) | 123% (inactive) | 106% (inactive) | 113% (inactive) | 86.8% (inactive) | 101% (inactive) | 98.3% (inactive) | 107% (inactive) | – |
| O=[N+]([O-])/C=C/c1ccc([N+](=O)[O-])cc1 | 56.7% (inactive) and 68.7% (inactive) | 114% (inactive) | 90.4% (inactive) and 92.5% (inactive) | 69.5% (inactive) and 107% (inactive) | 19.9% (inactive) and 102% (inactive) | 67.6% (inactive) and 97.8% (inactive) | 81.6% (inactive) and 47.3% (inactive) | 44.2% (inactive) and 101% (inactive) | 55.2% (inactive) and 98.1% (inactive) | – |
| O=[N+]([O-])c1ccc(N2CCOCC2)c2c1no[n+]2[O-] | 13.1% (inactive) | 35.7% (inactive) | 28.1% (inactive) | 8.11% (active) | 6.53% (active) | -31.9% (active) | -70.5% (active) | 21.4% (inactive) | -12.8% (active) | -53.1% (active) |
| COc1cc(/C=C(/C)[N+](=O)[O-])ccc1O | 61.1% (inactive) and 81.4% (inactive) | 86.7% (inactive) and 91% (inactive) | 66.7% (inactive) and 91.5% (inactive) | 55.6% (inactive) and 47.6% (inactive) | 43% (inactive) and 21.5% (inactive) | 41.3% (inactive) | -78.2% (active) and -84.9% (active) | 57.4% (inactive) and 48.9% (inactive) | 50% (inactive) and -13.4% (active) | 60.8% (inactive) and 47.9% (inactive) |
